Test results published in PubChem BioAssay AID623996 (NMMLSC, 2012).
Results with a measured potency or affinity are listed apart. Calls of active or inactive are those of the source.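 Rule for the calls: active = fitted concentration giving half the maximal Nile Red retention below 100 µM; inactive = the rest.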

The compounds below were run against Multidrug resistance protein CDR1 (Candida albicans) (UniProt P43071) (assay: Candida albicans Cdr1 pump inhibition curves – singleplex, Cherry Pick2 set, dose response (AID 623996)). Details: S. cerevisiae AD/CaCDR1, Nile Red efflux inhibition, flow cytometry; series mostly up to 100 µM; efflux inhibition response: at the top concentration.
Sequence of Multidrug resistance protein CDR1 (Candida albicans) (P43071 whole entry, looked up): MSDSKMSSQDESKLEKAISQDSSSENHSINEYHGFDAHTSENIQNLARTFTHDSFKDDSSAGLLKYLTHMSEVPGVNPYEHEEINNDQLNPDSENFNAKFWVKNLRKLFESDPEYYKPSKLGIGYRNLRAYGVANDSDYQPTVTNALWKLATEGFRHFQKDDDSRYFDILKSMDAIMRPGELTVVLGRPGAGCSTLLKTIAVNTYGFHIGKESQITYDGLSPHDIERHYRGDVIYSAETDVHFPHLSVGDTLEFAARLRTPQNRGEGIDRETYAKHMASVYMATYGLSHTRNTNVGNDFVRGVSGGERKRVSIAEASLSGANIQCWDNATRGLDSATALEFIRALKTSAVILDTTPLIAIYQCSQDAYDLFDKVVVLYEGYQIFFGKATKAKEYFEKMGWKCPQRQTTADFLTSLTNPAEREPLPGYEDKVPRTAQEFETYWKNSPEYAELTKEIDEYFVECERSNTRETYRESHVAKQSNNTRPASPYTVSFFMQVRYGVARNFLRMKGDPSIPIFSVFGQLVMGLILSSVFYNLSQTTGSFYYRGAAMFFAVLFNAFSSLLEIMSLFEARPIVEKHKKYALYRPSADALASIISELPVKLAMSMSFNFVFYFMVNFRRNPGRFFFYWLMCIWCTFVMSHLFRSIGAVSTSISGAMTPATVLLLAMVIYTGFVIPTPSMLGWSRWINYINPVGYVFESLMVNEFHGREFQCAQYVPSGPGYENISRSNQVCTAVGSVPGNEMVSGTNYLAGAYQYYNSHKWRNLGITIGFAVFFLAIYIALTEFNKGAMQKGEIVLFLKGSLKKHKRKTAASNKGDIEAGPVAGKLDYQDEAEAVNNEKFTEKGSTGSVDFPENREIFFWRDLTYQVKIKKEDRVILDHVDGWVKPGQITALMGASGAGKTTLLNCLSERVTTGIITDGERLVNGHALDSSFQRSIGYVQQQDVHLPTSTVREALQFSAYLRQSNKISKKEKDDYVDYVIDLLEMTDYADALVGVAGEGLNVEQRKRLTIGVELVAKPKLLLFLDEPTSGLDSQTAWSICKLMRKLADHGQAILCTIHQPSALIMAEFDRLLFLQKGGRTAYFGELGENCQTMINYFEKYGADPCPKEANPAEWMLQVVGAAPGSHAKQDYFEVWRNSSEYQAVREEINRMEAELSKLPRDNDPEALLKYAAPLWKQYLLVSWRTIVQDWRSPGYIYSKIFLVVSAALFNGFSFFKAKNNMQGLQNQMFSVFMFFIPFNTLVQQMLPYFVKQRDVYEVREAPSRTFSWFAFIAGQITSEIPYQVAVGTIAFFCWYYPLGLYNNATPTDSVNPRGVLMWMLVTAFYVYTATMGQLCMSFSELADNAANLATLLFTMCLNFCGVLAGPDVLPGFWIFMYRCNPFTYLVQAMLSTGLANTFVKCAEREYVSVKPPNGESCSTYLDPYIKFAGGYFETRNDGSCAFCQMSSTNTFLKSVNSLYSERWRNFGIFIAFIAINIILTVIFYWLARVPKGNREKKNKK

Efflux inhibition response, inactive:
O=C(CSc1nnc(Cc2cccs2)n1Cc1ccco1)Nc1ccc(Br)cc1 -1.77%, NS(=O)(=O)c1ccc(N2N=C(c3ccccc3)CC2c2ccc(F)cc2)cc1 (stereo not given) 2.86%, COc1cccc(-c2sc3ccc(OC)cc3c2-c2ccc(OCCN3CCOCC3)cc2)c1 96.5%, O=C(C1CCCN(c2ncnc3c2nc2n3CCCCC2)C1)N1CCN(c2ccccc2)CC1 (stereo not given) -1.77%, COc1ccc([C@H]2CC(=O)C=C(c3ccnc4ccc(Cl)cc34)C2)cc1 119%, COc1ccc(N2CCN(C(=O)C3CCCN(c4ncnc5c4nc4n5CCCCC4)C3)CC2)cc1 (stereo not given) -3.49%, COc1ccc2nc(NC(=O)c3cccs3)sc2c1 -4.24%, NC1=NC[C@H](Cc2ccc(O)cc2)N1CCCCC1CCCCC1 -0.35%, COc1ccc(C(=O)OCCc2ccc(O)cc2)cc1 -2.8%, O=C(NCCc1ccc(Cl)cc1)C1CCC(CNc2nc(=S)[nH]c3ccccc23)CC1 (stereo not given) -1.47%, O=C1C(Cc2ccccc2)Nc2ncnc(N3CCN(c4ccccc4)CC3)c2N1Cc1ccccc1 (stereo not given) 17.1%, O=C(c1ccc2c(c1)OCO2)N1CCC2(CC1)Oc1ccc(F)cc1C(=O)C21CC(c2ccc(Cl)cc2)=NO1 (stereo not given) 26.2%, CN1Cc2cc(C(=O)c3ccccc3O)cnc2NC1=O -3.93%, NS(=O)(=O)c1ccc(N2N=C(c3ccc(Br)cc3)CC2c2ccc(F)cc2)cc1 (stereo not given) -3.7%, NC1=NC[C@@H](Cc2ccc(O)cc2)N1CCCCC1CCCCC1 -2.59%, CC(C)C(=O)N1CCC2(CC1)Oc1ccc(Cl)cc1C(=O)C21CC(c2ccc(Cl)cc2)=NO1 (stereo not given) 28.3%, O=C(/C=C/c1cccs1)N1CCC2(CC1)Oc1ccc(F)cc1C(=O)C21CC(c2ccccc2)=NO1 (stereo not given) 93.9%, Cc1cc(C(=O)NC2CC(C)(C)Cc3c2cnn3-c2ccc(F)cc2)no1 (stereo not given) -0.89%, OCCN1CCN(CC/C=C2/c3ccccc3Sc3ccc(C(F)(F)F)cc32)CC1 2.54%, O=C(C[n+]1cc(-c2ccccc2)n2c1CCC2)N1c2ccccc2Sc2ccccc21 -1.96%, CC(C)C(=O)N1CCN(c2ccccc2NC(=O)c2ccc3c(c2)OCCO3)CC1 -2.13%, COc1ccc(CCOC(=O)c2ccc(N)c([N+](=O)[O-])c2)cc1 2.25%, NS(=O)(=O)c1ccc(N2N=C(c3ccccc3)CC2c2cccc(Br)c2)cc1 (stereo not given) -1.26%, O=C(c1ccoc1)N1CCC2(CC1)Oc1ccc(F)cc1C(=O)C21CC(c2ccccc2)=NO1 (stereo not given) 140%, Cc1ccc(C)c(N2CCN(C(=O)C3CCCN(c4ncnc5c4nc4n5CCCCC4)C3)CC2)c1 (stereo not given) 0.23%, COc1ccccc1C(=O)OCCc1ccccc1 -0.84%, COc1ccc(C2CC(c3cccc(OC)c3)=NN2c2ccc(S(N)(=O)=O)cc2)cc1 (stereo not given) 1.19%, CCO[C@@H]1OC(C(=O)Nc2ccccc2)=C[C@H](c2ccc(Br)cc2)[C@H]1CCCO 124%, O=C(NCCC1=CCCCC1)C1CCC(CNc2nc(=S)[nH]c3ccccc23)CC1 (stereo not given) 56.5%

outcome, inactive:
Cc1ccc(O)c(C(=O)c2cnc3c(c2)CN(CCC(C)C)C(=O)N3)c1
